Reference: the supplement of paper PMC12067093, “Discovery and optimisation of a covalent ligand for TRIM25 and its application to targeted protein ubiquitination” (Chemical Science, 2025)
Of roughly 21,000 targets only a part is listed; those with the largest changes were picked by preference.

Compound: CC1Cc2ccccc2N1C(=O)C1CCCN(C1)C(=O)CCl (mixture of isomers) [TRIM25 ligand 11 (diastereomer mixture)]
Assay: probe-labelled cysteine peptide fold change vs DMSO (competition) (log2 fold change); higher = less target engagement (more negative = stronger competition)
Details: THP-1, incubation time: 4 h
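Further: competitive chemoproteomic profiling in live THP-1 cells with an iodoacetamide desthiobiotin (IA-DTB) probe, comparing probe-labelled peptide intensities in compound-treated cells against DMSO-treated controls.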

Chain of UniProt Q9UJW0 (Q9UJW0 whole entry, looked up): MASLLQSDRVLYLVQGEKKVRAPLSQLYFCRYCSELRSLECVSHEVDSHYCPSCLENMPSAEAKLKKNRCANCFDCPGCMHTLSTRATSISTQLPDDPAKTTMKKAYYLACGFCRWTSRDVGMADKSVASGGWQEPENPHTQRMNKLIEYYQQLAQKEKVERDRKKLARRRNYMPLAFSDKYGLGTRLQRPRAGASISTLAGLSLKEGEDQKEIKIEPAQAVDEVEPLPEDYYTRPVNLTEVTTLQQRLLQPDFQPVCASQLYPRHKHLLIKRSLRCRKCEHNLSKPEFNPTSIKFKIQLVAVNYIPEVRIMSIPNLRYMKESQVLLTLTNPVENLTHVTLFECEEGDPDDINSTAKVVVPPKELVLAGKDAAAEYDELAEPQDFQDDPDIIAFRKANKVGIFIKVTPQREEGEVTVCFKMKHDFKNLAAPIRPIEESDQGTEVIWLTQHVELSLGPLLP
Chain of UniProt Q8WYA6 (Q8WYA6 whole entry, looked up): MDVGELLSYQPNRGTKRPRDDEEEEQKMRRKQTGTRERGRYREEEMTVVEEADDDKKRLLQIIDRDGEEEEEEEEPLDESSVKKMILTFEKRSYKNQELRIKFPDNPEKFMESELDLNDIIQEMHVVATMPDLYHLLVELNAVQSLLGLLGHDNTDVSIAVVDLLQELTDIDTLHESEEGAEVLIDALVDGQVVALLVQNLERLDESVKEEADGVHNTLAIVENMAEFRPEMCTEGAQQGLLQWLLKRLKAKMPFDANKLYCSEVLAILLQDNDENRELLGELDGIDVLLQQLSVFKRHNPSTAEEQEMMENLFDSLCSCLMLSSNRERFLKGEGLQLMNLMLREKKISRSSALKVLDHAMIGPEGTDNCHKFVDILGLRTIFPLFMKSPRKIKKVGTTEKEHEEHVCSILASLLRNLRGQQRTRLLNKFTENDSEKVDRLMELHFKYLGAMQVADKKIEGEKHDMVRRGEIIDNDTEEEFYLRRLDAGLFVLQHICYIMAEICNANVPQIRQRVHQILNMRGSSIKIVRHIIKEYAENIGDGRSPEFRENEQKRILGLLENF
Chain of UniProt P50238 (P50238 whole entry, looked up): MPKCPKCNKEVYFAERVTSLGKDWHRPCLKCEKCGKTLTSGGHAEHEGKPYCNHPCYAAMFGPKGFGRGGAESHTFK
Chain of UniProt O95825 (O95825 whole entry, looked up): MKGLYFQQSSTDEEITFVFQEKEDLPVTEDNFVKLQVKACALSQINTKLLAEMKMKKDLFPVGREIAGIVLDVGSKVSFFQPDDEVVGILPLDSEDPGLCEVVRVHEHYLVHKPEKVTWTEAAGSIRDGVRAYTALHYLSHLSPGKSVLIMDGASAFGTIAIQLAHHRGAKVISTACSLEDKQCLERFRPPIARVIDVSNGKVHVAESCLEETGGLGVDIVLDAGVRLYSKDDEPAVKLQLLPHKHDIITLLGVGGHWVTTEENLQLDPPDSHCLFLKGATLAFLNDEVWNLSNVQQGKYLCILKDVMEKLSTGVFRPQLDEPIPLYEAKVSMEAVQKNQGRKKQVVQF
Chain of UniProt Q9NUI1 (Q9NUI1 whole entry, looked up): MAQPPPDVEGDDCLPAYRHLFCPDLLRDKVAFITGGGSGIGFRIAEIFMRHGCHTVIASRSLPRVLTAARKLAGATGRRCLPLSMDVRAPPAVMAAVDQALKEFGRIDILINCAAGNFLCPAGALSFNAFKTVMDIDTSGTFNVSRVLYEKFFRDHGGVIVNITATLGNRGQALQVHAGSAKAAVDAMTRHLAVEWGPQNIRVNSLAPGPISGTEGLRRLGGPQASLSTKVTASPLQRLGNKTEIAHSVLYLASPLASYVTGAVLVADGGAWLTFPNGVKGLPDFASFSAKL
Chain of UniProt Q13574 (Q13574 whole entry, looked up): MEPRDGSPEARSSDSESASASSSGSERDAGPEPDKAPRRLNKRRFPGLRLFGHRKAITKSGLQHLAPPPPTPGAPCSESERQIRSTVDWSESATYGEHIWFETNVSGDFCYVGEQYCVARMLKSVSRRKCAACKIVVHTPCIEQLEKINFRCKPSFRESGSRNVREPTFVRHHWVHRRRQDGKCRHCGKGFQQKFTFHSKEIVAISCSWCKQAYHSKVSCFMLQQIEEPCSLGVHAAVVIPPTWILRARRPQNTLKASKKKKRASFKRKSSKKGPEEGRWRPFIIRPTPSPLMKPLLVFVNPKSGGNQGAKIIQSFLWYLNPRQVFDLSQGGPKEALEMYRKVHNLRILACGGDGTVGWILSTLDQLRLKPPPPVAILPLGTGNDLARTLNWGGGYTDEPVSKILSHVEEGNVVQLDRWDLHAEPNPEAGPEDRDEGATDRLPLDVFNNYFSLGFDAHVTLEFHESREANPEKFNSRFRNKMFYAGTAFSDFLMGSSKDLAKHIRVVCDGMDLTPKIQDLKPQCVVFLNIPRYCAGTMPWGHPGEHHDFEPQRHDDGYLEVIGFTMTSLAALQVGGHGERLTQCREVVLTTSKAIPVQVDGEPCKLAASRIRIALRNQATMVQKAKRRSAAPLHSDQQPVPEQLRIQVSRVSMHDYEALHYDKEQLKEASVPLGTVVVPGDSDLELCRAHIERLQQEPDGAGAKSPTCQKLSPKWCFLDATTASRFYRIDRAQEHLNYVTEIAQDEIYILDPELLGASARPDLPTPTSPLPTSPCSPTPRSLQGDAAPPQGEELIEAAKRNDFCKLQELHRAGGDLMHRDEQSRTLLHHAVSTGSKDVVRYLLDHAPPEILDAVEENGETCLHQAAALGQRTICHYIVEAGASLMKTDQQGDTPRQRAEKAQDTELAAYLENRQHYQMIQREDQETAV
Chain of UniProt Q96HD1 (Q96HD1 whole entry, looked up): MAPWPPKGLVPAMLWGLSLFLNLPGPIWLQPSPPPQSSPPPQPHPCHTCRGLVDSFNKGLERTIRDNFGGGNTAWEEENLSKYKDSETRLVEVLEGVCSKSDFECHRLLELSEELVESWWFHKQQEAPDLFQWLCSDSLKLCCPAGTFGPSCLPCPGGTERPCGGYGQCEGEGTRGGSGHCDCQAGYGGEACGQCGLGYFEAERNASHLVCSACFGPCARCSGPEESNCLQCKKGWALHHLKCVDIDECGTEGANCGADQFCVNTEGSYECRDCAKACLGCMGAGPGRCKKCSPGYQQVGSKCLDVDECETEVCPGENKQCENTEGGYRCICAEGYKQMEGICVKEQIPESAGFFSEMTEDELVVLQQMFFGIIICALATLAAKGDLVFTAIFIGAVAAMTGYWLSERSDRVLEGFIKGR
Chain of UniProt Q9UJU6 (Q9UJU6 whole entry, looked up): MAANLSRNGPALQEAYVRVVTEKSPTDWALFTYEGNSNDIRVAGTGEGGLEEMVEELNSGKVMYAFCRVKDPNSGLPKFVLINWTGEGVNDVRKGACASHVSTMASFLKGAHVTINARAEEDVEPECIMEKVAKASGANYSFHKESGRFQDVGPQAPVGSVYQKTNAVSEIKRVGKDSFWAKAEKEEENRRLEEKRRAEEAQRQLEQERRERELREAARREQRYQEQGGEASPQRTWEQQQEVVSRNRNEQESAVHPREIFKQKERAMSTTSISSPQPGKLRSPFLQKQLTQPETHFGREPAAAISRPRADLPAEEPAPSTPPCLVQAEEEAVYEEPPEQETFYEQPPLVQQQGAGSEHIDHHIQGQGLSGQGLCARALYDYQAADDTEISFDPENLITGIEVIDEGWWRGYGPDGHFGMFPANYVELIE
Chain of UniProt P60981 (P60981 whole entry, looked up): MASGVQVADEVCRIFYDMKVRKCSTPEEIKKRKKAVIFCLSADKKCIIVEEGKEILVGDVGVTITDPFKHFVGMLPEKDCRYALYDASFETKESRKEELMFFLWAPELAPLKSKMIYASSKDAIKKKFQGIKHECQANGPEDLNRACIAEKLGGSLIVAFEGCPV
Chain of UniProt Q96EP5 (Q96EP5 whole entry, looked up): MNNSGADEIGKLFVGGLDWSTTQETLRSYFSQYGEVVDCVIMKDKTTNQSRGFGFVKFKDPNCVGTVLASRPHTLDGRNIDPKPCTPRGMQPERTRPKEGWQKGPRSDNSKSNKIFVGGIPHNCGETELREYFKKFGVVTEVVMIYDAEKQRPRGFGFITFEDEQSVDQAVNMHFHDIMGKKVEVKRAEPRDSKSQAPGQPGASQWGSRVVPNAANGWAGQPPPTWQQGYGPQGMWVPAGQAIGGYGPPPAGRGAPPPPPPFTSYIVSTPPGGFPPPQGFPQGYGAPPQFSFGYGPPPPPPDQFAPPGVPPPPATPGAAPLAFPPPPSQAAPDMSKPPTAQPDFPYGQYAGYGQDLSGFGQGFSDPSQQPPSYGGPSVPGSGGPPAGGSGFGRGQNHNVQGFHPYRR
Chain of UniProt Q9NPI6 (Q9NPI6 whole entry): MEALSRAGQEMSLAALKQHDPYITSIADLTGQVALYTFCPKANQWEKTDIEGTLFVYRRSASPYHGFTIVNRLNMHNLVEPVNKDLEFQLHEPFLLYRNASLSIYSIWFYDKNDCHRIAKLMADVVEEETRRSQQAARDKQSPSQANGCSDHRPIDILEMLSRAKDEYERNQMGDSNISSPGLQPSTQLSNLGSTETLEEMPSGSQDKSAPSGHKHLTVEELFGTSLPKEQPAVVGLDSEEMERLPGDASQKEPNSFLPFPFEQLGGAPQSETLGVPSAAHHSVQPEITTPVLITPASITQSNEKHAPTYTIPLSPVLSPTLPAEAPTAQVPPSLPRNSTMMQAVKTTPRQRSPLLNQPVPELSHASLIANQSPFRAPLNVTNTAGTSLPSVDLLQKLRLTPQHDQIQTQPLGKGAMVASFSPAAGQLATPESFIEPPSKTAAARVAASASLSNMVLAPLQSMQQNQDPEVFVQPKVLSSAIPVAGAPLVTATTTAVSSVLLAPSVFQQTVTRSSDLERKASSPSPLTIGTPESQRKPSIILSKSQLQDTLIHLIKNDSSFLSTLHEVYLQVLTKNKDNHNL
Chain of UniProt Q14061 (Q14061 whole entry, looked up): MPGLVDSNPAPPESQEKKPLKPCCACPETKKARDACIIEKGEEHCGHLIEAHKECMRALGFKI
Chain of UniProt P14854 (P14854 whole entry, looked up): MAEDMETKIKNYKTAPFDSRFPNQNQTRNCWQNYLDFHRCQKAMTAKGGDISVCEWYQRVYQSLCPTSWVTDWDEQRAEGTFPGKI

Target	probe-labelled cysteine peptide fold change (10 µM)	probe-labelled cysteine peptide fold change (50 µM)
DDX41_Q9UJV9_540_ACDESVLMDLK (UniProt Q9UJV9)	-0.0247	-0.111
DOK3_Q7L591_493_KGPAPCDRP (UniProt Q7L591)	-0.0118	0.0304
CRYZL1_O95825_177_VISTACSLEDK (UniProt O95825)	0.0726	0.107
DCP1A_Q9NPI6_39_QHDPYITSIADLTGQVALYTFCPK (UniProt Q9NPI6)	0.179	0.205
CORO1A_P31146_332_RGLEVNKCEIAR (UniProt P31146)	-0.603	-0.342
DIAPH1_O60610_964_LQFSEQVENIKPEIVSVTAACEELR (UniProt O60610)	0.176	0.06
CTNNA1_P35221_772_TIADHCPDSACK (UniProt P35221)	-0.0482	-0.0902
CSNK1A1_P48729_249_MSTPVEVLCK (UniProt P48729)	-0.305	-0.401
DHX15_O43143_774_IAPQYYDMSNFPQCEAKR (UniProt O43143)	-0.432	-0.211
CPSF3_Q9UKF6_223_FCNTVHDIVNR (UniProt Q9UKF6)	-0.0667	-0.11
DBNL_Q9UJU6_97_KGACASHVSTMASFLK (UniProt Q9UJU6)	-0.0713	-0.568
DHX9_Q08211_608+612_KDKDDDGGEDDDANCNLICGDEYGPETR (UniProt Q08211)	-0.128	-0.345
DHX37_Q8IY37_616_LCVVATNVAETSLTIPGIK (UniProt Q8IY37)	-0.0366	0.0989
CRIP1_P50238_56_TLTSGGHAEHEGKPYCNHPCYAAMFGPK (UniProt P50238)	-0.889	-1.02
DHCR24_Q15392_393_CLQQALHTFQNDIHVYPIWLCPFILPSQPGLVHPK (UniProt Q15392)	0.14	-0.425
DTWD2_Q8NBA8_143_FSEERDPELSTVCR (UniProt Q8NBA8)	0.148	0.0336
DHRS7_Q9Y394_233_TELATYPGIIVSNICPGPVQSNIVENSLAGEVTK (UniProt Q9Y394)	-0.0824	0.0763
CPT2_P23786_512_CSEAFVREPSR (UniProt P23786)	-0.197	-0.0581
COX6B1_P14854_54_GGDISVCEWYQR (UniProt P14854)	-0.188	-0.269
DDX59_Q5T1V6_208_QQLGILVQGQEVTRPIIDFEHCSLPEVLNHNLKK (UniProt Q5T1V6)	-0.239	-0.182
DHX37_Q8IY37_766_LSCPITALGR (UniProt Q8IY37)	-0.0635	0.0316

Target	probe-labelled cysteine peptide fold change (10 µM)	probe-labelled cysteine peptide fold change (50 µM)
CTSZ_Q9UBR2_179_ECHAIR (UniProt Q9UBR2)	-0.116	0.567
DAZAP1_Q96EP5_63_DPNCVGTVLASR (UniProt Q96EP5)	0.186	0.402
DDX17_Q92841_166+199_GGDVCPKPVFAFHHANFPQYVMDVLMDQHFTEPTPIQCQGFPLALSGR (UniProt Q92841)	-0.612	-0.604
CSTF2_P33240_62_GYGFCEYQDQETALSAMR (UniProt P33240)	-0.512	-0.471
DIP2B_Q9P265_1282_TCVVVAEERPR<|>DIP2C_Q9Y2E4_1263_TCVVVAEERPR (UniProt Q9Y2E4+Q9P265)	0.0276	0.197
DNAJC2_Q99543_276_TLVDNAYSCDPR (UniProt Q99543)	-0.0127	-0.0992
DDX21_Q9NR30_539_TGVCICFYQHK (UniProt Q9NR30)	-0.0402	-0.0081
CTSB_P07858_93_EQWPQCPTIK (UniProt P07858)	-0.026	-0.172
DENR_O43583_44_VLYCGVCSLPTEYCEYMPDVAK (UniProt O43583)	-0.0798	-0.0802
DDX6_P26196_324_VHCLNTLFSR (UniProt P26196)	0.158	0.183
DYNC1H1_Q14204_1977_MLSAVSQQVQCIQEALREHSNPNYDK (UniProt Q14204)	-0.708	-0.193
DHRS9_Q9BPW9_60_GFHVIAACLTESGSTALK (UniProt Q9BPW9)	0.105	0.197
DUS3L_Q96G46_396_TVEVDFVDINVGCPIDLVYKK (UniProt Q96G46)	-0.169	-0.11
CRYBG1_Q9Y4K1_594+609_EVQLPTCHSNEPEVVSVASCAPPQEEVLGNEHSHCTAELAAK (UniProt Q9Y4K1)	-0.0918	-0.248
DYNC1H1_Q14204_3573_WQASSLPADDLCTENAIMLK (UniProt Q14204)	-0.0171	-0.286
COX17_Q14061_23+24_KPLKPCCACPETK (UniProt Q14061)	-0.386	-0.745
DYNC1H1_Q14204_4644_GVAVLCTE (UniProt Q14204)	0.0055	0.0643
DDX24_Q9GZR7_599_SLVFANSISCIK (UniProt Q9GZR7)	0.479	0.567
DCTPP1_Q9H773_110_CRVDLPLAVLSK (UniProt Q9H773)	-0.361	-0.184
DHX37_Q8IY37_486_MLPAGGILVFLTGQAEVHALCR (UniProt Q8IY37)	0.281	0.563
DDX60L_Q5H9U9_502_CHVDEQSR (UniProt Q5H9U9)	-0.013	-0.526

Target	probe-labelled cysteine peptide fold change (10 µM)	probe-labelled cysteine peptide fold change (50 µM)
CTNNBL1_Q8WYA6_370_VLDHAMIGPEGTDNCHK (UniProt Q8WYA6)	-0.0184	-0.103
DCTN4_Q9UJW0_280_CEHNLSKPEFNPTSIK (UniProt Q9UJW0)	0.246	0.175
CRELD1_Q96HD1_229_CSGPEESNCLQCK (UniProt Q96HD1)	0.0143	-0.197
DDX28_Q9NUL7_453_DILLCTDIASR (UniProt Q9NUL7)	0.0908	0.0393
DDX58_O95786_428_NTDEALDYICK (UniProt O95786)	0.0328	0.169
DMXL2_Q8TDJ6_62_HGNIQVSCVECSNQQGR (UniProt Q8TDJ6)	-0.159	-0.593
DLGAP5_Q15398_129_YRPDMPCFLLSNQNAVK (UniProt Q15398)	-0.299	-0.594
DSTN_P60981_39_AVIFCLSADK (UniProt P60981)	-0.0558	-0.00534
DOK3_Q7L591_133_LADCVSVLPADGESCPR (UniProt Q7L591)	0.0537	0.00634
DENND3_A2RUS2_1094_DTSTSFLAFQLLPEEEQLWAACAGR (UniProt A2RUS2)	1.22	-0.0979
DYNC1H1_Q14204_4438_QDLADVVQVCEGK (UniProt Q14204)	0.0826	0.0819
DENND4B_O75064_180_GEGTPHTYCR (UniProt O75064)	0.0109	0.131
DYNC1LI2_O43237_104_CNVWILDGDLYHK<|>DYNC1LI1_Q9Y6G9_117_CNVWILDGDLYHK (UniProt Q9Y6G9+O43237)	-0.0068	0.0237
DIP2A_Q14689_543_ALTQACGYSEAETLTNVLDFKR (UniProt Q14689)	0.205	0.286
DDB2_Q92466_322_VYSASQWDCPLGLIPHPHR (UniProt Q92466)	0.0907	-0.0149
DLD_P09622_484_VCHAHPTLSEAFR (UniProt P09622)	0.111	-0.123
DCP2_Q8IU60_391_KLQDNFETDAVYDLPSSSEDQLLEHAEGQPVACNGHCK (UniProt Q8IU60)	-0.209	-0.464
DARS2_Q6PI48_202_MREYLCNLHGFVDIETPTLFKR (UniProt Q6PI48)	-0.272	-0.129
CTNNA2_P26232_792_IALYCHQLNICSK (UniProt P26232)	-0.0111	0.118
DUS3L_Q96G46_358_RHQCEDIFGVQLEGAFPDTMTK (UniProt Q96G46)	0.0341	0.0134
CPNE2_Q96FN4_265_DSVPLEFECINPK (UniProt Q96FN4)	-0.22	-0.165

Target	probe-labelled cysteine peptide fold change (10 µM)	probe-labelled cysteine peptide fold change (50 µM)
DCAF10_Q5QP82_412_NSLEVVTPEVLGESDHGNCITSLQLHPK (UniProt Q5QP82)	0.152	-0.291
DOCK8_Q8NF50_590_IQFMCGEDASNAMPVIFGK (UniProt Q8NF50)	-0.02	0.209
CPNE8_Q86YQ8_118_HDFLGQVFCTLGEIVGSQGSR (UniProt Q86YQ8)	0.132	0.595
CORO1C_Q9ULV4_39_VTWDSSFCAVNPR (UniProt Q9ULV4)	0.0602	-0.0375
DARS_P14868_130_IGSCTQQDVELHVQK (UniProt P14868)	0.0673	0.0472
DPYSL2_Q16555_439_THNSSLEYNIFEGMECR (UniProt Q16555)	0.0805	-0.109
DDX42_Q86XP3_333_ELEPGDGPIAVIVCPTR (UniProt Q86XP3)	0.0933	0.0408
DIAPH1_O60610_1227_AGCAVTSLLASELTK (UniProt O60610)	-0.0516	-0.221
DGKZ_Q13574_876_EASVPLGTVVVPGDSDLELCR (UniProt Q13574)	0.514	0.581
CTR9_Q6PD62_196_TNPGCPAEVR (UniProt Q6PD62)	-0.0355	0.0417
DCTN1_Q14203_677_YEHALSQCSVDVYKK (UniProt Q14203)	-0.0153	0.149
DIDO1_Q9BTC0_1449_MCADVR (UniProt Q9BTC0)	-0.0543	-0.242
DAXX_Q9UER7_106_AHSLFLASAEFCNILSR (UniProt Q9UER7)	0.442	1.38
DNMT1_P26358_580_HAQFVVEQVESYDEAGDSDEQPIFLTPCMR (UniProt P26358)	0.0642	0.604
DDX28_Q9NUL7_360_LHCIMPHVK (UniProt Q9NUL7)	-0.061	0.0889
DECR2_Q9NUI1_22_HLFCPDLLR (UniProt Q9NUI1)	0.0413	-0.0816
DDX46_Q7L014_501_RGAEIIVCTPGR (UniProt Q7L014)	0.161	0.296
CSMD2_Q7Z408-3_2_CDAHLR (UniProt Q7Z408)	-0.56	-0.972
